From PubChem BioAssay
Active and inactive are the calls of the source.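 The calls were made as follows, unless noted: active = normalized viability below 100% at a tested concentration; inactive = the rest.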

Assays:
[1] = ovarian cancer cell viability with rucaparib, profiling panel, oncology-focused library, rucaparib conditional (AID 1508598); conditions: patient-derived ovarian cancer cells, CellTiter-Glo viability, 144 h, active compounds read low
[2] = molecular target: NAD(+) hydrolase SARM1 (Homo sapiens) (UniProt Q6SZW1); assay: SARM1 TIR NADase inhibitors, cell lysate, NAD-Glo luminescence (AID 1508614;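 active = compound whose remaining NAD level is above about 45 nM, limit read from the data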;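 also: higher remaining NAD means stronger inhibition of SARM1 NADase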); conditions: SAM-TIR HEK293T lysate NADase, at 1 µM, active compounds read high
[3] = at 0.000305 µM, OCI-C5x cells, with rucaparib 10 µM, 100% = cells with rucaparib alone
[4] = at 0.000305 µM, OCI-C5x cells, without rucaparib
[5] = at 0.000305 µM, OCI-P5x cells, with rucaparib 20 µM, 100% = cells with rucaparib alone
[6] = at 0.000305 µM, OCI-P5x cells, without rucaparib
[7] = at 0.00122 µM, OCI-C5x cells, with rucaparib 10 µM, 100% = cells with rucaparib alone
[8] = at 0.00122 µM, OCI-C5x cells, without rucaparib
[9] = at 0.00122 µM, OCI-P5x cells, with rucaparib 20 µM, 100% = cells with rucaparib alone
[10] = at 0.00122 µM, OCI-P5x cells, without rucaparib
[11] = at 0.00488 µM, OCI-C5x cells, with rucaparib 10 µM, 100% = cells with rucaparib alone
[12] = at 0.00488 µM, OCI-C5x cells, without rucaparib
[13] = at 0.00488 µM, OCI-P5x cells, with rucaparib 20 µM, 100% = cells with rucaparib alone
[14] = at 0.00488 µM, OCI-P5x cells, without rucaparib
[15] = at 0.0195 µM, OCI-C5x cells, with rucaparib 10 µM, 100% = cells with rucaparib alone
[16] = at 0.0195 µM, OCI-C5x cells, without rucaparib
[17] = at 0.0195 µM, OCI-P5x cells, with rucaparib 20 µM, 100% = cells with rucaparib alone
[18] = at 0.0195 µM, OCI-P5x cells, without rucaparib
[19] = at 0.0781 µM, OCI-C5x cells, with rucaparib 10 µM, 100% = cells with rucaparib alone
[20] = at 0.0781 µM, OCI-C5x cells, without rucaparib
[21] = at 0.0781 µM, OCI-P5x cells, with rucaparib 20 µM, 100% = cells with rucaparib alone
[22] = at 0.0781 µM, OCI-P5x cells, without rucaparib
[23] = at 0.313 µM, OCI-C5x cells, with rucaparib 10 µM, 100% = cells with rucaparib alone
[24] = at 0.313 µM, OCI-C5x cells, without rucaparib
[25] = at 0.313 µM, OCI-P5x cells, with rucaparib 20 µM, 100% = cells with rucaparib alone
[26] = at 0.313 µM, OCI-P5x cells, without rucaparib
[27] = at 1.25 µM, OCI-C5x cells, with rucaparib 10 µM, 100% = cells with rucaparib alone
[28] = at 1.25 µM, OCI-C5x cells, without rucaparib
[29] = at 1.25 µM, OCI-P5x cells, with rucaparib 20 µM, 100% = cells with rucaparib alone
[30] = at 1.25 µM, OCI-P5x cells, without rucaparib
[31] = at 5 µM, OCI-C5x cells, with rucaparib 10 µM, 100% = cells with rucaparib alone
[32] = at 5 µM, OCI-C5x cells, without rucaparib
[33] = at 5 µM, OCI-P5x cells, with rucaparib 20 µM, 100% = cells with rucaparib alone
[34] = at 5 µM, OCI-P5x cells, without rucaparib

Chain of NAD(+) hydrolase SARM1 (Homo sapiens) (Q6SZW1 whole entry, looked up): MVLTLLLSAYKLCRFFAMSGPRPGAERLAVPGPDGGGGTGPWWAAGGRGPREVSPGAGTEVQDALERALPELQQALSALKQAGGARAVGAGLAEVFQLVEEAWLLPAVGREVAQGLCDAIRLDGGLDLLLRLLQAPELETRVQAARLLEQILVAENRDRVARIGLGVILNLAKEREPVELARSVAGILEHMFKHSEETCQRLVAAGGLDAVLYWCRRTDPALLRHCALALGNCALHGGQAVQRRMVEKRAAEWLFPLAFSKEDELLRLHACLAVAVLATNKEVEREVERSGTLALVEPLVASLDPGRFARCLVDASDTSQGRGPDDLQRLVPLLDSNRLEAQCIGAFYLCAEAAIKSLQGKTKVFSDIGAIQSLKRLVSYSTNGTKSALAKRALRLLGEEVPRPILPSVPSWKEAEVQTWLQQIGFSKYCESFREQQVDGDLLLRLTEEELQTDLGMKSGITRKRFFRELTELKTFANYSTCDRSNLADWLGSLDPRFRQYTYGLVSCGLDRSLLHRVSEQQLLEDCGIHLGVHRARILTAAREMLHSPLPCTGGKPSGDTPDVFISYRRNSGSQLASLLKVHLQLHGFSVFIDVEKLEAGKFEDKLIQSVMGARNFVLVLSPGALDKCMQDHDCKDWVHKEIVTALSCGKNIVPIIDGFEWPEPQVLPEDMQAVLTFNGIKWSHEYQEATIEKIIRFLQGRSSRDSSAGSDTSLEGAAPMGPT

COc1cc2c(cc1O)CC[C@@H]1[C@H]2CC[C@]2(C)[C@H](O)CC[C@@H]12
active: viability [1, 6] 96.3% | viability [1, 9] 99.4% | viability [1, 17] 95.3% | viability [1, 28] 96.8% | viability [1, 30] 66.5% | viability [1, 33] 98.9% | viability [1, 34] 97.5%
inactive: viability [1, 3] 113% | viability [1, 4] 107% | viability [1, 5] 106% | viability [1, 7] 116% | viability [1, 8] 111% | viability [1, 10] 104% | viability [1, 11] 119% | viability [1, 12] 118% | viability [1, 13] 109% | viability [1, 14] 108% | viability [1, 15] 103% | viability [1, 16] 105% | viability [1, 18] 105% | viability [1, 19] 105% | viability [1, 20] 105% | viability [1, 21] 102% | viability [1, 22] 104% | viability [1, 23] 124% | viability [1, 24] 107% | viability [1, 25] 106% | viability [1, 26] 105% | viability [1, 27] 107% | viability [1, 29] 104% | viability [1, 31] 124% | viability [1, 32] 101%

CC(=O)[C@]1(O)Cc2c(O)c3c(c(O)c2[C@H](O[C@H]2C[C@H](N)[C@H](O)[C@H](C)O2)C1)C(=O)c1ccccc1C3=O
active: viability [1, 12] 73.9% | viability [1, 14] 96.9% | viability [1, 17] 74% | viability [1, 18] 36.9% | viability [1, 19] 82.5% | viability [1, 20] 7.56% | viability [1, 21] 55.5% | viability [1, 22] 12.2% | viability [1, 23] 3.18% | viability [1, 24] 1.75% | viability [1, 25] 19% | viability [1, 26] 7.09% | viability [1, 27] 1.52% | viability [1, 28] 1.48% | viability [1, 29] 9.24% | viability [1, 30] 4.04% | viability [1, 31] 3.72% | viability [1, 32] 3.03% | viability [1, 33] 4.45% | viability [1, 34] 3.64%
inactive: viability [1, 3] 107% | viability [1, 4] 103% | viability [1, 5] 110% | viability [1, 6] 115% | viability [1, 7] 105% | viability [1, 8] 107% | viability [1, 9] 107% | viability [1, 10] 112% | viability [1, 11] 104% | viability [1, 13] 110% | viability [1, 15] 148% | viability [1, 16] 112%

CC(C)CC(CC(=O)NO)C(=O)N[C@@H](Cc1ccc2ccccc2c1)C(=O)N[C@@H](C)C(=O)NCCN (stereo partly specified)
active: viability [1, 5] 90.2% | viability [1, 9] 88.9% | viability [1, 10] 99.8% | viability [1, 13] 92% | viability [1, 14] 94.4% | viability [1, 17] 84.6% | viability [1, 18] 100% | viability [1, 21] 90% | viability [1, 22] 92.6% | viability [1, 25] 91.3% | viability [1, 26] 92.3% | viability [1, 29] 85.1% | viability [1, 30] 86% | viability [1, 33] 78.6% | viability [1, 34] 88.3%
inactive: viability [1, 3] 123% | viability [1, 4] 120% | viability [1, 6] 101% | viability [1, 7] 111% | viability [1, 8] 110% | viability [1, 11] 123% | viability [1, 12] 118% | viability [1, 15] 123% | viability [1, 16] 120% | viability [1, 19] 132% | viability [1, 20] 102% | viability [1, 23] 114% | viability [1, 24] 114% | viability [1, 27] 134% | viability [1, 28] 112% | viability [1, 31] 112% | viability [1, 32] 110%

N[C@@H]1CCCN(c2c(/C=C3\SC(=O)NC3=O)cccc2-c2ccccc2)C1
active: viability [1, 5] 96.6% | viability [1, 9] 98.1% | viability [1, 17] 96.9% | viability [1, 24] 99.1% | viability [1, 25] 91.3% | viability [1, 27] 93.8% | viability [1, 29] 91.3% | viability [1, 33] 74.6% | viability [1, 34] 97.5%
inactive: viability [1, 3] 108% | viability [1, 4] 122% | viability [1, 6] 112% | viability [1, 7] 116% | viability [1, 8] 121% | viability [1, 10] 111% | viability [1, 11] 119% | viability [1, 12] 119% | viability [1, 13] 103% | viability [1, 14] 108% | viability [1, 15] 105% | viability [1, 16] 108% | viability [1, 18] 111% | viability [1, 19] 108% | viability [1, 20] 115% | viability [1, 21] 101% | viability [1, 22] 109% | viability [1, 23] 105% | viability [1, 26] 106% | viability [1, 28] 103% | viability [1, 30] 106% | viability [1, 31] 115% | viability [1, 32] 119%

CC/C=C\C/C=C\C/C=C\C/C=C\C/C=C\C/C=C\CCC(=O)OCC (tested in a mixture with another compound)
inactive: remaining NAD [2] 10 nM

CC(=O)O[C@@]1(C(C)=O)CC[C@H]2[C@@H]3C[C@H](C)C4=CC(=O)CC[C@]4(C)[C@@H]3CC[C@@]21C
inactive: viability [1, 3] 108% | viability [1, 4] 122% | viability [1, 6] 101% | viability [1, 7] 113% | viability [1, 8] 120% | viability [1, 9] 101% | viability [1, 10] 103% | viability [1, 11] 122% | viability [1, 12] 119% | viability [1, 13] 103% | viability [1, 14] 107% | viability [1, 15] 114% | viability [1, 16] 118% | viability [1, 17] 104% | viability [1, 18] 113% | viability [1, 19] 106% | viability [1, 20] 114% | viability [1, 22] 111% | viability [1, 23] 122% | viability [1, 24] 118% | viability [1, 25] 102% | viability [1, 26] 110% | viability [1, 27] 107% | viability [1, 28] 120% | viability [1, 29] 106% | viability [1, 30] 111% | viability [1, 31] 105% | viability [1, 32] 121% | viability [1, 34] 105%
active: viability [1, 5] 94.9% | viability [1, 21] 94% | viability [1, 33] 92.5%
